Results published in PubChem BioAssay.
Calls of active or inactive are those of the source.

Columns and labels:
[1] = tested on: Plasmodium falciparum Sir2 (PF13_0152, Sir2A); test: pfSir2 binders on small-molecule microarrays, primary screen, biochemical, small-molecule microarray, 635 nm fluorescence (AID 1098); details: small-molecule microarray binding, fluorescence 635 nm; higher = more signal;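 note: score merges spot fluorescence intensity with its signal-to-noise ratio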
[2] = small-molecule microarray binders of probe aDKK1, primary screen, biochemical, biotinylated probe, 635/667 nm fluorescence (AID 1099); details: higher = more signal;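 note: score merges 667nm spot fluorescence with signal to noise across triplicate slides; reference of the scale not given here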
[3] = small-molecule microarray binders of probe aCHRDL2, primary screen, biochemical, biotinylated probe, 635/667 nm fluorescence (AID 1100); details: higher = more signal
[4] = splicing luciferase reporter signal modulators, primary screen, spliceosome inhibition project, cell-based, HEK293, splice +/- reporter (AID 1101); details: luminescence, 24 h, higher = more signal, called active from +8 up or from −8 down;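 note: HEK293 cells carrying a splicing-competent luciferase reporter gene; test concentration not given here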
[5] = biological target: Fibroblast growth factor 10 (Homo sapiens) (UniProt O15520); test: FGF10 binders on small-molecule microarrays, primary screen, biochemical, small-molecule microarray, 635 nm fluorescence (AID 1102); details: FGF10 binding, fluorescence 635 nm, higher = more signal
Sequence of Fibroblast growth factor 10 (Homo sapiens) (O15520 whole entry, looked up): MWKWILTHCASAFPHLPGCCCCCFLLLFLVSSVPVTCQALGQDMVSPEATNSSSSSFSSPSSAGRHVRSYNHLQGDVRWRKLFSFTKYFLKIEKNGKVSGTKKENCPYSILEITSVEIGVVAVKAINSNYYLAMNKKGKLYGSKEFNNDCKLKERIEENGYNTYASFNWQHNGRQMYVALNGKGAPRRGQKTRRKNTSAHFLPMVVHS

[6] = tested on: glycogen synthase kinase-3 (GSK3A per assay name; protocol says GSK3B); test: GSK3 binders on small-molecule microarrays, primary screen, biochemical, small-molecule microarray, 635 nm fluorescence, GSK3A (AID 1103); details: small-molecule microarray binding, fluorescence 635 nm; higher = more signal; note: the record names both GSK3A and GSK3B
[7] = biological target: Epidermal growth factor receptor (Homo sapiens) (UniProt P00533); test: EGFR binders on small-molecule microarrays, primary screen, biochemical, small-molecule microarray, 635 nm fluorescence (AID 1104); details: EGFR binding, higher = more signal;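 note: score merges 667 nm emission intensity with spot signal to noise over triplicate slides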
Sequence of Epidermal growth factor receptor (Homo sapiens) (P00533 whole entry, looked up): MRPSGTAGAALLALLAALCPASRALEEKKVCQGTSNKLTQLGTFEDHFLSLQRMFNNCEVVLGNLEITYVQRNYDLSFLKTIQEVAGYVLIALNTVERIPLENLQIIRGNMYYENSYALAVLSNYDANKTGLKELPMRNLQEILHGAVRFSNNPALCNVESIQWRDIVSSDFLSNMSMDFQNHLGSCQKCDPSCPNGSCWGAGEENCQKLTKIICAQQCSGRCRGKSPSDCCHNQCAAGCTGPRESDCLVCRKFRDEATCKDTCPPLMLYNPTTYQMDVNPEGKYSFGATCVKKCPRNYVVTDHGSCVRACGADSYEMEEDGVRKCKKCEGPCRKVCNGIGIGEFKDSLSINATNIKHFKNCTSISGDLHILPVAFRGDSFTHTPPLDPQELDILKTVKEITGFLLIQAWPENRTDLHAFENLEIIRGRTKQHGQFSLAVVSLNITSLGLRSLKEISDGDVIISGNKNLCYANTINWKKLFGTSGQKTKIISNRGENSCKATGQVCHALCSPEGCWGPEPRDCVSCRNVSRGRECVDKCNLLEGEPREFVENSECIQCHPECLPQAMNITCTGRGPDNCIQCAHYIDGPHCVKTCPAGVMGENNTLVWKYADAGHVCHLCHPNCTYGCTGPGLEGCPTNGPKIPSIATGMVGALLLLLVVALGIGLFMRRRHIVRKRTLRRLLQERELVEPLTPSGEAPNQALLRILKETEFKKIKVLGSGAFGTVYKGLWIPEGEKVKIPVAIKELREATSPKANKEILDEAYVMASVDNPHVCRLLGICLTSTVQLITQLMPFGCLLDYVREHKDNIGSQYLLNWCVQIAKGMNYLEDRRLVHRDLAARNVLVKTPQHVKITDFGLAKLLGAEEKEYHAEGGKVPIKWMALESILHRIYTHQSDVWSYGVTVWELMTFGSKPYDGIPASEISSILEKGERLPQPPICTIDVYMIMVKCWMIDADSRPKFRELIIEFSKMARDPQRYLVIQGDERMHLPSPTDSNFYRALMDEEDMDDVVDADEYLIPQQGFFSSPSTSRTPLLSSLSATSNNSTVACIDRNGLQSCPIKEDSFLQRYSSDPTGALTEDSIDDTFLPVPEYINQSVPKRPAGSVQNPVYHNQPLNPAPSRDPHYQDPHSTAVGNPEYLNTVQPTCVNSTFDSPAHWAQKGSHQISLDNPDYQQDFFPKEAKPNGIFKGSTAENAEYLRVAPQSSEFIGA

[8] = biological target: Follistatin-related protein 3 (Homo sapiens) (UniProt O95633); test: FSTL3 binders on small-molecule microarrays, primary screen, biochemical, small-molecule microarray, 635 nm fluorescence (AID 1105); details: FSTL3 binding, higher = more signal;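 note: score merges emission near 667 nm and signal to noise per printed spot across three slides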
Sequence of Follistatin-related protein 3 (Homo sapiens) (O95633 whole entry, looked up): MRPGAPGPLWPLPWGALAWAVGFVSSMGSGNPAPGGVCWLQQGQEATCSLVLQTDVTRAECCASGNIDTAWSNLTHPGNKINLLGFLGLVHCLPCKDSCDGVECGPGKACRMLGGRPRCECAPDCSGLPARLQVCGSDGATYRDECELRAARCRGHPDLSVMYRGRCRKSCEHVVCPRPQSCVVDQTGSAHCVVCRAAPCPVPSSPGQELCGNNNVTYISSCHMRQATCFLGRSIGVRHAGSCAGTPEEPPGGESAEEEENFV

[9] = biological target: Dickkopf-related protein 1 (Homo sapiens) (UniProt O94907); test: DKK1 binders on small-molecule microarrays, primary screen, biochemical, small-molecule microarray, 635 nm fluorescence scan (AID 1106); details: DKK1 binding, higher = more signal;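 note: score merges emission near 667 nm with signal to noise over three replicate slides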
Sequence of Dickkopf-related protein 1 (Homo sapiens) (O94907 whole entry, looked up): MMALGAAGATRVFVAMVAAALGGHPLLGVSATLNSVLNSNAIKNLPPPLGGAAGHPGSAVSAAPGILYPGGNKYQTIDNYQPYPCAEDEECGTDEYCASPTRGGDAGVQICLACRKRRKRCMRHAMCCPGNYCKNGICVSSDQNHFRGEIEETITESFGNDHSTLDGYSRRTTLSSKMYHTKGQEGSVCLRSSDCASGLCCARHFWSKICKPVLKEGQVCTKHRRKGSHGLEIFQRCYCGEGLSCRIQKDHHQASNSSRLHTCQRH

[10] = tested on: Inhibin beta A chain (activin A); test: INHBA (activin A) binders on microarrays, primary screen, biochemical, small-molecule microarray, 635 nm fluorescence scan (AID 1107); details: small-molecule microarray binding, higher = more signal;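 note: mouse activin A protein probed at 4.33 µg/mL on printed slides; score merges bound-protein fluorescence near 667 nm with spot signal-to-noise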

Compound | composite z-score [1] | composite z-score [2] | composite z-score [3] | z-score [4] | composite z-score [5] | composite z-score [6] | composite z-score [7] | composite z-score [8] | composite z-score [9] | composite z-score [10]
O=C1O[C@H](c2ccccc2)[C@H](c2ccccc2)N2[C@H]1[C@@H](C(=O)NC[C@H](O)c1ccccc1)[C@]1(C(=O)Nc3ccc(C#CC4=CCCCC4)cc31)[C@H]2c1ccc(OCCO)cc1 | 1.06 | 0.607 | 0.469 | -1.33 (inactive) | 0.313 | 1.27 | 0.386 | 0.968 | 0.703 | 1.05
COc1ccc([C@H]2C[C@H]3C(Br)=C[C@]2(OC)C(=O)[C@]32CO2)cc1 | 0.488 | -0.0499 | 0.348 | 1.49 (inactive) | 1.05 | 0.083 | -0.0387 | -0.0092 | 0.239 | 0.504
COc1cccc([C@@H]2[C@@H](C)CC[C@H]3C(=O)N(C)[C@@H](C(C)C)C(=O)N23)c1 | 0.516 | -0.22 | -0.532 | 0.223 (inactive) | 0.266 | 0.649 | 0.418 | 0.472 | 0.782 | 0.428
COc1ccc(-c2ccccc2[C@@H]2N[C@H](C(=O)O)CC[C@H]2C)cc1 | 0.0888 | -0.267 | -0.519 | -1.21 (inactive) | 0.262 | 0.387 | 0.418 | 0.336 | 0.526 | 0.135
Cc1ccc(N2C(=O)c3ccccc3[C@@H](C(=O)NCC(F)(F)F)[C@@H]2c2ccc(CO)cc2)nc1 | 1.72 | 0.476 | 1.22 | -1.08 (inactive) | -1.15 | -1.18 | -2.69 | -1.83 | -1.69 | -1.57
O=C1c2ccccc2[C@](Cc2ccccc2I)(C(=O)O)[C@H](c2ccc(CO)cc2)N1C1CCCCC1 | 1.31 | 0.94 | 1.05 | -1.32 (inactive) | 1.28 | 1.28 | 0.947 | 1.06 | 0.16 | 0.198
COC(=O)[C@@]1(Cc2ccccc2CN=[N+]=[N-])N=C(c2ccc(OCCCO)cc2)O[C@H]1c1ccccc1N=[N+]=[N-] | 1.31 | 0.244 | 0.973 | -0.298 (inactive) | 0.752 | -0.381 | -0.0185 | -0.0661 | -0.608 | 0.948
CCCC[C@@H]1C[C@H]1[C@@H](NC(=O)c1ccccc1)c1ccccc1C(F)(F)F | 1.15 | 0.526 | 1.05 | -0.261 (inactive) | 0.0165 | 0.415 | -0.279 | -0.0027 | -0.521 | 0.616
COc1cccc([C@@H]2[C@@H](C)CC[C@H]3C(=O)N4[C@H](c5cccc(OC)c5)[C@@H](C)CC[C@H]4C(=O)N23)c1 | 0.168 | -0.271 | -0.521 | -1.59 (inactive) | 0.614 | 0.802 | 0.518 | 0.75 | 0.558 | -0.185
CCOC(=O)C1=CC[C@@H](c2ccc(-c3ccc(OCc4ccccc4)cc3)c(OC)c2)N(S(=O)(=O)c2ccc(C)cc2)[C@H]1c1ccccc1 | 1.13 | 0.583 | 0.721 | -1.44 (inactive) | 1.24 | 1.28 | 0.12 | 1.38 | 0.273 | 0.765
CCCC=C(CCC)[C@@H](NS(=O)(=O)c1cccc(C(F)(F)F)c1)c1ccc(C(=O)OC)cc1 | 0.935 | 1.55 | 1.06 | -0.489 (inactive) | -0.67 | 0.37 | -1.1 | -0.271 | -0.553 | -0.507
C=CCNC(=O)[C@@H]1[C@H]2C(=O)O[C@H](c3ccccc3)[C@H](c3ccccc3)N2[C@H](c2ccc(OCCO)cc2)[C@@]12C(=O)N(C(=O)OCCOC)c1ccc(C#CC3(O)CCCCCC3)cc12 | 1.12 | 0.342 | 0.375 | -0.929 (inactive) | 0.325 | 0.871 | 0.432 | 0.702 | 0.125 | 1.34
O=C1O[C@@H](c2ccccc2)[C@@H](c2ccccc2)N2[C@@H](c3ccc(O)cc3)[C@]3(C(=O)Nc4ccc(C#CC5(O)CCCCCC5)cc43)[C@@H](C(=O)Nc3nc4ccccc4s3)[C@H]12 | 0.864 | 0.051 | 0.546 | 0.179 (inactive) | 0.869 | 1.34 | 0.736 | 1.39 | 0.892 | 0.644
